# Screens deposited in PubChem BioAssay by several laboratories.
# An excerpt weighted towards active compounds, which were near 1.9% of everything screened.
# sEH act: soluble epoxide hydrolase (human) activation. purified human sEH enzymatic activity, activator screen. 0.04% of 91,000 active. activation, % at 2 µM. AID 717; in the data active = activation above about 37%
# Target sequence (P34913 whole entry, looked up): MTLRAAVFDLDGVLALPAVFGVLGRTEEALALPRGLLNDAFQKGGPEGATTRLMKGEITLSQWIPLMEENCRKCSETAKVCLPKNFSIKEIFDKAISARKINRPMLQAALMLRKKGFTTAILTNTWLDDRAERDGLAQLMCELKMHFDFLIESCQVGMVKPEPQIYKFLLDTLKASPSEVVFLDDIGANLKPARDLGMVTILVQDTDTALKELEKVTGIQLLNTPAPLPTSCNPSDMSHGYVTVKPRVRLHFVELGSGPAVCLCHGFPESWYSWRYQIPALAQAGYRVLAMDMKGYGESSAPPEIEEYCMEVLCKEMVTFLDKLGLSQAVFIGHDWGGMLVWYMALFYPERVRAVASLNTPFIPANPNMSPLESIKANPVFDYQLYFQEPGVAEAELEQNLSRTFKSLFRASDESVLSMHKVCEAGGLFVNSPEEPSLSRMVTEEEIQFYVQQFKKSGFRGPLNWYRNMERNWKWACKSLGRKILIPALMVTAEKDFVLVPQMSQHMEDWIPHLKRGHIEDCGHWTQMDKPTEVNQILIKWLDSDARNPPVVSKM
# Measles CPE: protection of cells from measles virus; Measles virus-infected cells, CPE protection, absorbance; 1.5% of 140,000 active; protection (pct of control), % at 4 µM; in the data active = protection mostly above about 24%, no sharp cut-off; inactive = mostly below about 26%
# sEH inh: soluble epoxide hydrolase (human) inhibition | inhibition, % at 2 µM | recombinant human sEH enzymatic activity assay | 0.34% of 91,000 active; in the data active = inhibition above about 80%
# sdo1 growth: restores growth of sdo1-depleted yeast. S. cerevisiae sdo1-depleted JHY4D growth rescue, OD600 30 h; hits give high values; pdr5 snq2 efflux-pump mutant strain. z-score at 10 µM. 0.21% of 140,000 active;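 active = z-score above 3 at both the 24 hr and the 30 hr optical density reads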
# A number is an active result; – = inactive; · = not tested or not shown.
SMILES,sEH act,Measles CPE,sEH inh,sdo1 growth
COc1cc(-c2csc(N3CCOCC3)n2)cc(OC)c1OC,–,56,–,–
CCOC(=O)c1sc(NC(=O)c2ccccc2)cc1C,–,–,–,–
C=CCNC(=O)Nc1ccc2oc(C)nc2c1,–,–,–,–
N#C/C(=N\Nc1ccccc1)C(=N)N1CCOCC1,·,74,·,–
COc1ccc(C2CCCN2C(=O)Nc2ccc(Cl)cc2)cc1OC (configuration not stated),–,–,95,–
CC(C)c1ccccc1NC(=O)c1ccco1,–,–,–,–
CC(C)N1C(=O)CCC1C(=O)NCCc1ccc(Cl)cc1 (configuration not stated),·,30,·,–
Cc1occc1C(=O)NC1CCCc2ccccc21 (configuration not stated),–,–,–,–
Nc1cc(=O)[nH]c(SCC(=O)Nc2ccc(S(=O)(=O)N3CCOCC3)cc2)n1,–,–,–,–
CCOC(=O)c1sc(NC(=O)CSc2nnnn2-c2ccccc2)nc1C,–,·,–,–
Cc1cc(NC(=O)CCC(=O)N(CC(=O)NC2CCCC2)Cc2ccc(F)cc2)no1,–,–,–,–
CCOC(=O)N1CCN(C(=O)CSCC(=O)Nc2nc(-c3ccc(-c4ccccc4)cc3)cs2)CC1,–,44,–,–
O=C(Nc1ccc(F)c(F)c1)NC1CCCCC1,–,–,90.3,–
Cc1sc(NC(=O)C2CCCC2)c(C#N)c1C,·,–,·,–
O=C1NC2(CCCCC2)N=C1c1ccc(Br)cc1,–,64,–,–
CC(C)(C)NC(=O)NC(=O)COC(=O)c1cc(=O)[nH]c2ccccc12,–,34.5,–,–
Cc1ccc(OCC(=O)N2CC3(C)CC2CC(C)(C)C3)cc1 (configuration not stated),–,–,–,–
Cc1ccccc1OCCCC(=O)Nc1ccc(Br)cc1,–,–,93,–
CCN(CC)S(=O)(=O)c1cccc(C(=O)Nc2ccccc2C(=O)N2CCOCC2)c1,·,46.6,·,–
O=C(Oc1ccc(N(Cc2cccs2)C2=NS(=O)(=O)c3ccccc32)cc1)c1ccccc1F,–,28,–,–
Cc1cc(C)n2nc(/C(C#N)=C/c3ccccc3)c(C#N)c2n1,–,–,–,–
O=C(O)CC1NC(=O)N(c2ccc(Cl)cc2)C1=O (configuration not stated),–,–,–,–
CCCn1cnc2c(c1=O)c1nc3ccccc3nc1n2Cc1ccccc1OC,–,–,–,–
COc1nc(NCc2ccco2)nc(NC2CCCCC2)n1,–,–,–,–
COC(=O)c1ccc(N2C(=O)CC(N3CCOCC3)C2=O)cc1 (configuration not stated),·,40.2,·,–
SMILES,sEH act,Measles CPE,sEH inh,sdo1 growth
N#CCSCC(=O)Nc1ccc(F)cc1,–,54,–,–
COc1ccc(N(CC(=O)N2CCN(C)CC2)S(C)(=O)=O)cc1OC,–,50,–,–
CCOC(=O)C(C)Sc1ncc(OC)c(=O)[nH]1 (configuration not stated),–,–,–,–
Fc1ccc(C2=Nn3c(nnc3-c3n[nH]c4c3CCC4)SC2)cc1,–,36.2,–,–
O=C(C1CC(c2ccc(F)cc2)=NO1)N1CCc2ccccc2C1 (configuration not stated),–,–,–,–
O=C(N/N=C/C=C\c1ccccc1[N+](=O)[O-])c1cc(-c2ccccc2)nc2ccccc12,·,–,·,–
O/N=C1/C2C3CC4C5C3C1C5C1(OCCO1)C42 (configuration not stated),·,51,·,–
CC(=O)C1=NN(c2ccccc2)C2(S1)S/C(=C\c1ccccc1)C(=O)N2c1ccccc1 (configuration not stated),–,34,–,–
O=C(Nc1ccc(S(=O)(=O)Nc2ccc(Cl)cc2)cc1)C1CCCO1 (configuration not stated),–,40,–,–
COc1ccc(Cc2nnc(SCC(=O)c3ccc(OC)cc3)o2)cc1,–,–,–,–
Clc1ccccc1-c1nnc2sc(C3COc4ccccc4O3)nn12 (configuration not stated),–,–,–,–
CC1CCCN(S(=O)(=O)c2ccc(NC(=O)c3cccc(-n4cnnn4)c3)cc2)C1 (configuration not stated),–,–,95.8,–
O=C(NCc1ccc(N2CCCC2=O)cc1)NC1CCCCC1,–,–,80,–
O=C(Nc1cccc2ccccc12)C1CCN(C(=O)Cc2ccccc2)CC1,–,–,–,–
O=C(CN(C(=O)CCC(=O)Nc1nccs1)c1ccccc1F)NCC1CCCO1 (configuration not stated),–,–,–,–
CCCCOc1ccc(C(=O)N/C(=C/C=C/c2ccccc2)C(=O)NCCCO)cc1,·,48,·,–
O=C(NC1=NCCS1)C1Cc2ccccc2CN1C(=O)c1ccccc1 (configuration not stated),–,29,–,–
O=C1Nc2ccc(NS(=O)(=O)c3cccs3)c3cccc1c23,–,44,–,–
CCc1c(C)nc2ncnn2c1N1CCC(C(=O)Nc2ccc(C)cc2)CC1,–,–,83.3,–
O=S1(=O)CCN2C(c3ccc4c(c3)CCCC4)=CSC2=N1,·,–,·,–
O=C(NCCSCc1ccco1)c1ccc(CN2CCOCC2)cc1,–,–,–,–
COc1ccc(NCc2nnc(SCC(=O)c3ccc(OC)cc3)o2)cc1,–,38,–,–
CCn1c(CSc2nc3ccccc3s2)nnc1SCC(=O)c1ccc2c(c1)OCCO2,–,–,–,–
O=C(CCC(=O)OCC(=O)c1ccc([N+](=O)[O-])cc1)NC1CCCCC1,·,–,·,–
CC(Oc1ccc(Cl)cc1Cl)C(=O)Nc1ccncc1 (configuration not stated),–,–,–,–
SMILES,sEH act,Measles CPE,sEH inh,sdo1 growth
C=CCN1C(=O)/C(=C2/Sc3ccccc3N2C)SC1=Nc1ccccc1C,–,51,–,–
C#CCOC(=O)C(NC(=O)c1ccccc1)=C(C)C,–,–,–,–
COCCCn1c(-c2ccco2)nc2ccccc2c1=O,–,29,–,–
COc1ccc(CCn2c(N)cc(=O)[nH]c2=S)cc1OC,–,–,–,–
COc1ccc(-c2[nH]ncc2/C=C(/C#N)C(=O)NC2CCCCC2)cc1,–,–,–,–
Cn1cccc1/C=C1\SC(=S)N(NC(=O)c2ccccc2)C1=O,·,27,·,–
Cn1c(=O)c(C(=O)COC(=O)c2cc(-c3ccccc3)nc3ccccc23)c(N)n(Cc2ccccc2)c1=O,·,25,·,–
CC(C)c1ccc(-c2c(C#N)c(N)nc(SCC(=O)N3CCCCC3)c2C#N)cc1,–,33,–,–
O=C(Oc1ccc2ccccc2c1Cl)N1CCCC1,·,–,·,–
O=C(N/N=C\c1ccc(F)cc1)c1cc(OCC(F)(F)F)ccc1OCC(F)(F)F,–,37,–,–
Cc1cc(C)n(-c2ccc(C(=O)OCC(=O)NC(c3ccccc3)c3ccccc3)cc2)n1,·,51,·,–
O=c1oc2cc(OCc3c(F)cccc3Cl)ccc2cc1-c1ccccn1,–,46,–,–
CCOC(=O)C1CCCN(S(=O)(=O)c2cccs2)C1 (configuration not stated),–,29,–,–
CC1CCN(C(=O)Cn2cc(C#N)c3ccccc32)CC1,–,–,–,–
